These results are taken from the OligoGym collection.
Note: reference of the scale not given here.

For the first assay, the target named is PKLR. Briefly: pooled miR-30 sensor sort-seq; sequence = guide strand. Particulars: shRNA.
With AATCATCATCTTCTGAGCCAGG, the sensor-assay potency score (higher = more potent) was -0.988.

As for TCGTGGTTCTCAATTTTGCTGA, the sensor-assay potency score (higher = more potent) was -0.424.

In turn, ATGCTCTCCAGCATCTGTGTGG registered a sensor-assay potency score (higher = more potent) of -1.11.

The sequence TCGCTTGTCTCTGCCCTCGTTG came in with a sensor-assay potency score (higher = more potent) of -1.2.

The sequence TAGCTCCTCAAACAGCTGCCGG showed a sensor-assay potency score (higher = more potent) of -1.23.

TAATTGGACACAGACTTTCAGG came in with a sensor-assay potency score (higher = more potent) of -0.61.

Sequence TCAATTTTGCTGATGATCTTGA returned a sensor-assay potency score (higher = more potent) of 0.666.

In the case of TTGCTGATGATCTTGATGCCGT, the sensor-assay potency score (higher = more potent) is -0.495.

As to TGTGGCACAGACAACAGGCTTG, the sensor-assay potency score (higher = more potent) was -0.0127.

Another assay addresses PLA2G4A. Described as above. The settings on record: shRNA.
Take TTGTCTGAAAGTCTTCTCCTGA: the sensor-assay potency score (higher = more potent) worked out at 0.182.

On to TACAAGGTTGACATATACCAGG, for which the sensor-assay potency score (higher = more potent) is -0.86.

As for TAGTTCTTCATTAATCTCCTCT, the sensor-assay potency score (higher = more potent) turned out to be 0.214.

Consider TATCACATCAATGTTGTTCAGA, for which the sensor-assay potency score (higher = more potent) worked out at 0.0915.

TTCTTCATTAATCTCCTCTGGC came in with a sensor-assay potency score (higher = more potent) of -0.109.

As for TGATTCATCATCACTGTCCGAG, the sensor-assay potency score (higher = more potent) came to 0.0963.

With TTTGCTTCCAAATAAGTCGGGA, the sensor-assay potency score (higher = more potent) is 0.33.

The sequence TAAAGCTGAATCACTCACCAAG came in with a sensor-assay potency score (higher = more potent) of -0.42.

TTTAAAGACATAGCACTCCTTC returned a sensor-assay potency score (higher = more potent) of -0.0879.

TTTGATAGTCACTTCCAGCATC gave a sensor-assay potency score (higher = more potent) of -0.254.

Take TAGTCAGTGAATAACATTCATA: the sensor-assay potency score (higher = more potent) is -0.999.

With TATCTTTTAACTTTCTGTGGTG, the sensor-assay potency score (higher = more potent) was -0.296.

In another assay the target is PLA2G4F. The description is as above. Particulars: shRNA.
Take TAGAGTGTGGAGATGCACCAGG: the sensor-assay potency score (higher = more potent) was -0.214.

In the case of TTGTTCAGGACGTTGTATCGAC, the sensor-assay potency score (higher = more potent) amounted to 0.0752.

In turn, TTCTTGATAGCAGTGCATCCAG yielded a sensor-assay potency score (higher = more potent) of -0.546.

TTGCACATAGCAGTCGGCTTTG registered a sensor-assay potency score (higher = more potent) of -0.794.

Consider TATATTTGCATGATGTGGCCAC, for which the sensor-assay potency score (higher = more potent) worked out at 0.329.

As for TGAACTCGCACCACTCTGCAAA, the sensor-assay potency score (higher = more potent) is -0.822.

Turning to TCGTCTGTGATATTCACACTGC, the sensor-assay potency score (higher = more potent) is -0.569.

For TTGTTCTTGATAGCAGTGCATC, the sensor-assay potency score (higher = more potent) is -1.66.

TTGCAGGTAACAGATCCGGGGT showed a sensor-assay potency score (higher = more potent) of -0.679.

Turning to TTTGTCGCTCCACACCTGGGGC, the sensor-assay potency score (higher = more potent) was -1.27.

As for TAGTACTGTAGCCGCTCCGTGG, the sensor-assay potency score (higher = more potent) was -1.01.

TTGGCCACTATCCTAGTCTGGG returned a sensor-assay potency score (higher = more potent) of -0.525.

In the next assay the target is PLA2R1. The description is as above. The settings on record: shRNA.
Sequence TTTTTCACTATGAAATACCTTG gave a sensor-assay potency score (higher = more potent) of -0.37.

As for TAAAAGATTAGAACCTTCCTTT, the sensor-assay potency score (higher = more potent) was 0.786.

TTACTTTTAAATTTTATCCAGG yielded a sensor-assay potency score (higher = more potent) of -0.532.

With TAGTATCACAACCTACTTCTGC, the sensor-assay potency score (higher = more potent) was -0.635.

Sequence TTTCTGAGCACAACTCTGGGTG gave a sensor-assay potency score (higher = more potent) of -0.349.

In turn, TTTTCTTCTAAATATACTGTAC registered a sensor-assay potency score (higher = more potent) of -0.623.

TTATCTGTGGTGAACAGTCCAA had a sensor-assay potency score (higher = more potent) of -0.19.
